Reference: PubChem BioAssay AID504332 (National Center for Advancing Translational Sciences (NCATS), 2011)
About 31,000 (8.9%) of roughly 350,000 compounds were called active. Roughly 15% stayed inconclusive and do not appear here. The call rests on the fitted dose curve; in most records, active means well fitted inhibition curve with a large enough effect; inconclusive means small, poorly fitted or top-dose-only effect; inactive means no such curve, though single readings can be large or run the other way. For the sample, actives were picked, then their nearest neighbours and some compounds at random.

Molecular target: Histone-lysine N-methyltransferase EHMT2 (Homo sapiens) (UniProt Q96KQ7)
Sequence (Q96KQ7 913-1193 limits assumed): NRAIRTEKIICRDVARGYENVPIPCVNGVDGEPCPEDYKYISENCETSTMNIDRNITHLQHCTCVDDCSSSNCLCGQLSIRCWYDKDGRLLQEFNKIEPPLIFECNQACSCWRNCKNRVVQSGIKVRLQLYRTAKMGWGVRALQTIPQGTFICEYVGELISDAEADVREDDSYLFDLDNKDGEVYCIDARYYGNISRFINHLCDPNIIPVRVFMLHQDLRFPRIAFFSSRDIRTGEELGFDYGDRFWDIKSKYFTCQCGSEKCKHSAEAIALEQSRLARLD
Assay: qHTS Assay for Inhibitors of Histone Lysine Methyltransferase G9a; further: nearly all actives have a fitted effect of over 75% in size
Conditions: G9a H3K9 monomethylation, AlphaScreen, 2 h; series mostly up to 59 µM; activity, negative = inhibition: at the top concentration
Procedure, shortened: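 AlphaScreen read-out: biotin-H3K9 peptide (500 nM) methylation by 20 nM enzyme with 20 uM SAM, 2 h at room temperature after 15 min compound preincubation; anti-monomethyl H3K9 antibody plus donor/acceptor beads, 10 min dark.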
On the % scale 0 is the no-effect control and ±100 the full control effect; potency means the concentration at half of the fitted maximal effect.

activity, negative = inhibition, inactive:
O=C(c1c(F)cccc1F)N1CCN(S(=O)(=O)c2ccc3c(c2)OCCO3)CC1 -0.69% [at 0.501 µM]
Cn1c(SCC(=O)Nc2nccs2)nnc1-c1cccnc1 -4.03%
O=S(=O)(NCC(c1ccco1)N1CCOCC1)c1cc(F)ccc1F (stereo not drawn) -0.918%
O=C(NCCN1CCOCC1)c1ccc2c(c1)ncn2C1CCCC1 -47.7% [at 102 µM]
Cc1cc2c(cc3c(SCc4nc(-c5ccccc5)oc4C)nnc(C)n32)o1 -6.19%
COC(=O)C1=NN(c2ccccc2)C2C(=O)N(c3ccccc3OC)C(=O)C12 (stereo not drawn) -8.07%
COc1ccc2cc(C3=CC(=O)C[C@H](c4ccc5c(c4)OCO5)C3)ccc2c1 7.57% [at 0.501 µM]
CN1C(=O)C(CC(=O)Nc2ccccc2)S/C1=N/c1nccs1 (stereo not drawn) 19.4% [at 102 µM]
CN(C)/N=C/c1cc(Cl)cc([N+](=O)[O-])c1O -14.3%
CCOC(=O)c1c(NC(=S)Nc2ccccc2C)sc2c1CCC2 38.7%
Cc1cccc(OCC(=O)N(Cc2ccc(C(C)C)cc2)Cc2ccco2)c1C 92.4%
COc1cc(OC)c(C(=O)NC2CCCCCC2)cc1OC 13.1% [at 12.7 µM]
Cc1nn(-c2ccccc2)c(C)c1C(=O)OCC(=O)NC(=O)NC1CCCCC1 14.9%
O=C(O)c1ccc(CSc2nc3cccnc3n2Cc2cccc(F)c2)cc1 6.5%
COc1ccc(-c2c3c(=O)n(C)c(=O)n(C)c3c3c(C)nc4ccccc4n23)cc1 7.67%
CC(C)c1ccc(NC2CCCN(C(=O)c3ccncc3)C2)cc1 (stereo not drawn) 13.6% [at 102 µM]
O=C(CN1CCC(O)(c2cccc(C(F)(F)F)c2)CC1)NCCc1ccccc1 13.3%
O=C(CN1CCN(c2ccc(Cl)cc2)CC1)N1CCCC1 12.3%
CCn1c(C(=O)Nc2cc(Cl)ccc2C)cc2sc(Cl)cc21 5.25%
Cc1ccccc1CNC(=O)c1cccc(NC(=O)c2nsc3ccccc23)c1 -1.82%
O=C(CSc1nc(=O)n(Cc2cccnc2)c2c1CCC2)Nc1ccc(F)cc1F 11.7%
COc1ccc(C2CC(c3ccccc3)=NN2C(=O)COC(=O)COc2ccccc2)cc1 (stereo not drawn) -3.35% [at 102 µM]
Cc1cc(-c2ccccc2)n2nc(-c3ccccc3)cc2n1 276%
O=S(=O)(NCCc1ccccn1)c1cc(Cl)cc(Cl)c1O 22.1% [at 2.33 µM]
O=C(COC(=O)Cn1[nH]c(=O)c2ccccc2c1=O)Nc1c(Cl)cccc1C(F)(F)F 2.11% [at 0.501 µM]
O=C(CCc1nnc2ccc(NCc3ccco3)nn12)Nc1cc(F)ccc1F -3.92% [at 102 µM]
Cn1c(=O)c2c(SCC(=O)NCC3CCCO3)nc(-c3ccccc3F)nc2n(C)c1=O (stereo not drawn) 3.42%
COc1ccc(-c2c(-c3ccc(OC)cc3O)nc(C)nc2C(F)(F)F)cc1 0.626% [at 102 µM]
Cc1ccc2c(CN3CCN(S(=O)(=O)c4ccccc4C(F)(F)F)CC3)cc(=O)oc2c1 -13.1% [at 12.7 µM]
Cc1ccc(Nc2ccccc2N)cc1 -112%
Cc1ccc(OCCn2c(CNc3ccccc3C)nc3ccccc32)cc1 5.61%
CC(C)CCN1CCN=C1N(C)C 11% [at 2.33 µM]
CCCC(=O)C1=C(N(C)c2ccccc2)CC(C)(C)C(C(=O)OC)C1=O (stereo not drawn) -30.5%
CCc1cccc(NC(=O)C2CCCN(S(=O)(=O)c3ccc4[nH]c(=O)ccc4c3)C2)c1 (stereo not drawn) -12.2%
COc1ccccc1CNC(=O)CCCn1c(=O)c2ccccc2n(CC(=O)Nc2ccc(C)cc2Cl)c1=O 3.86%
CCOC(=O)C1CCN(S(=O)(=O)c2cc(F)ccc2OC)CC1 11.3% [at 102 µM]
CC1CCN(CC(O)COc2ccc(C(=O)c3ccccc3)cc2)CC1 (stereo not drawn) 3.75% [at 0.501 µM]
COc1ccc(C(=O)NC2=NCCS2)c(OC)c1 5.43% [at 12.7 µM]
O=C(CCS(=O)(=O)c1cc(Br)cc2c1N(C(=O)C1CC1)CC2)Nc1ccc(Br)cc1F -24.4%

Potency, active:
Brc1ccccc1C1N=C(c2ccccc2)NO1 (stereo not drawn) 50.1 µM
O=C(Nc1ccccc1N1CCCC1)c1ccc2ccccc2c1 44.7 µM
O=C(c1cccs1)N1CCC(c2nc3ccccc3s2)CC1 39.8 µM
COc1ccc(CNc2ccc3c(c2)CCC3)cc1OC 39.8 µM
COC(=O)c1cn(C)c2ccc(S(=O)(=O)N3CC(C)CC(C)C3)cc2c1=O (stereo not drawn) 56.2 µM
Cc1ccc(C(=O)c2c(NC(=O)c3ccccc3)sc(C)c2C)cc1 8.91 µM
O=C(c1cccc2ccccc12)N1CCN(c2ccccc2F)CC1 2.82 µM
Oc1ccccc1CN1CCN(C(c2ccccc2)c2ccccc2)CC1 28.2 µM
O=C(/C=C/c1ccco1)NC(=S)N1CCCCC1 70.8 µM
